# Screens as filed in PubChem BioAssay.
# Nrf2 inh – blocks Nrf2 signaling. A549 ARE-Fluc reporter, luciferase luminescence, 18-24 h. Potency, µM (titrated, usually from 46 µM), inactives show at the highest dose activity change, negative = inhibition, hits mostly inhibitors. actives 2.1% (n = 360,000); further: on the % scale 0 is the no-effect control and ±100 the full control effect; nearly all actives have a fitted effect of over 60% in size
#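 Nrf2 activity is the BugLite luminescence, read 15 min after reagent at room temperature, following CellTiter-Fluor cytotoxicity readout (30 min, 37C). Compound titrations were applied for 18-24 h to 5000 A549 ARE_Fluc cells/well in 5% FBS OPTI-MEM.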
# IDH1 R132H inh – human IDH1 R132H inhibition | O75874 | IDH1-R132H enzyme, NADPH consumption, diaphorase/resazurin fluorescence | Potency, µM (doses to about 76.6 µM), without a hit: top-dose activity change, negative = inhibition, hits mostly inhibitors | actives 0.093% (n = 390,000) | AID 602179; further: on the % scale 0 is the no-effect control and ±100 the full control effect; nearly all actives have a fitted effect of over 65% in size
#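 IDH1-R132H (0.5 ug/mL dispensed) in pH 7.5 Tris buffer was preincubated 30 min with compound, then given a substrate mix of 0.016 mM NADPH and 2 mM alpha-KG for 80 min at room temperature; remaining NADPH was read by diaphorase/resazurin fluorescence.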
# rTrxR1 inhibitor – blocks rat thioredoxin reductase 1 | actives 1% (n = 390,000) | O89049 | Potency, µM (doses to about 114 µM), for the others: at the top dose activity change, negative = inhibition, most hits filed as inhibitors | recombinant rTrxR1, NADPH fluorescence consumption, selenite substrate | AID 588453; further: on the % scale 0 is the no-effect control and ±100 the full control effect; nearly all actives have a fitted effect of over 65% in size
# Target sequence (O89049 whole entry, looked up): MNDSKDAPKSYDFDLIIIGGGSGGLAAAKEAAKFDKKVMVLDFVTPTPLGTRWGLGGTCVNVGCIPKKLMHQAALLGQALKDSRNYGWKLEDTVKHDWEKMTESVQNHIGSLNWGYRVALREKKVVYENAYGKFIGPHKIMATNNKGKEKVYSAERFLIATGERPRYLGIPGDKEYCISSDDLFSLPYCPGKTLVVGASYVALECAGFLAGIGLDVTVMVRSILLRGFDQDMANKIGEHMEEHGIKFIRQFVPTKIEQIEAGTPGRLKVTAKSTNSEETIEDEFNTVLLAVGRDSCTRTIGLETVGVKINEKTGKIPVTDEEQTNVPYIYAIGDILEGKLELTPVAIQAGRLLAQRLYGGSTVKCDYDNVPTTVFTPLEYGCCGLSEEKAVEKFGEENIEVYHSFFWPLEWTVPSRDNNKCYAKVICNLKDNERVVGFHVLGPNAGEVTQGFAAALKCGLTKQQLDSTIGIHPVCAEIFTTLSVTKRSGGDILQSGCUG
#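 Rat TrxR1 (90 nM in the dispensed reagent) was pre-reduced with 400 uM NADPH for 5 min at room temperature, then incubated with compound for 15 min. After 400 uM selenite was added, NADPH fluorescence (Ex 340/Em 450 nm) was followed for 8 min.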
# Mito fusion yeast – mitochondrial division inhibition or fusion activation; S. cerevisiae fusion-defective mutant growth rescue, CellTiterGlo 48 h; Potency, µM (doses to about 46.1 µM), without a hit: at the top dose growth rescue (activation), hits mostly activators; actives 0.23% (n = 320,000); further: % of control where 0% means no effect; nearly all actives have a fitted effect of over 45% in size
#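 Read-out: ATP-based luminescence (CellTiterGlo, 10 min ambient) reporting growth of fusion-defective ts yeast after 48 hours at 37C on glycerol/ethanol YPEG medium in the presence of compound.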
# TrxR1 substrate – substrates of rat thioredoxin reductase 1; purified TrxR1 substrate turnover, NADPH consumption readout; Potency, µM (doses to about 114 µM), without a hit: at the highest dose activity change, negative = substrate turnover; actives 0.01% (n = 390,000); further: on the % scale 0 is the no-effect control and ±100 the full control effect; nearly all actives have a fitted effect of over 50% in size
#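 Rat TrxR1, dispensed at 90 nM, was prereduced with 400 uM NADPH (final) for 5 min at ~22 deg C, then incubated with compound 15 min before 400 uM selenite. A first-read NADPH fluorescence drop versus no-compound background flagged substrates.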
# A549 viability – A549 cytotoxicity, counter-screen for Nrf2 inhibitors; A549 ARE-Fluc cells, CellTiter-Fluor viability, 18-24 h; Potency, µM (doses to about 46 µM), without a hit: top-dose activity change, negative = cytotoxicity, actives largely listed as inhibitors; actives 0.16% (n = 390,000); further: on the % scale 0 is the no-effect control and ±100 the full control effect
#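 A549 ARE_Fluc cells in 5% FBS OPTI-MEM were exposed to compounds in concentration-response for 18-24 h at 37 deg C. Viability was read by CellTiter-Fluor fluorescence (Ex 405/Em 525) after 30 min, before the luciferase read.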
# * = called active by the depositor; ? = inconclusive; . = no result given; [ ] = remark or other dose. The list is not random: actives were taken first. Their share in the collection is about 3.1%. The call rests on the fitted dose curve; in most records, active means well fitted curve in the direction sought with a large enough effect; inconclusive means small, poorly fitted or top-dose-only effect, or another doubt; inactive means no such curve, though single readings can be large; an effect the other way counts as inactive or inconclusive. Potency means the concentration at half of the fitted maximal effect.
SMILES,Nrf2 inh,IDH1 R132H inh,rTrxR1 inhibitor,Mito fusion yeast,TrxR1 substrate,A549 viability
O=C(CSc1oc(-c2ccco2)nc1S(=O)(=O)c1ccc(Cl)cc1)c1ccc(Cl)cc1,0%[9.27 µM],13%,?,.,-4%,-17%
CC(C)(C)OC(=O)N1CCC(c2c(C(=O)N3CCN(c4ccccn4)CC3)cnn2-c2ccc(F)cc2F)CC1,-22%,-5%,9%,.,5%,5%
N=C1C=CC(=C(c2ccc(N)cc2)c2ccc(N)cc2)C=C1,7.3µM*,11%,-16%,.,-9%,9.2µM*
N#CC(C#N)=Cc1ccc(OCC(=O)N2CCOCC2)cc1,1%,2%,16µM*,?,-5%,2%
COc1ccc(CCNC(=O)Cn2c(-c3ccc(F)cc3)cc(C(C)=O)c2C)cc1OC,.,-9%,-7%[57.1 µM],.,-14%[57.1 µM],-4%
COc1ccccc1Oc1ccc2c(c1)C(=O)N(c1cccc3ncccc13)C2=O,16µM*,-6%,11%[57.1 µM],1%,9%[57.1 µM],-8%
Cc1ccc2cc(C(c3nnnn3C3CCCC3)N(Cc3ccco3)Cc3cccs3)c(=O)[nH]c2c1 (stereo not drawn),?,2%,-19%,14%,2%[57.1 µM],-19%
COc1ccc(NS(=O)(=O)c2ccc(-c3coc(C)n3)cc2)cc1,16µM*,0%,-9%,17%,-10%,2%
CC(C)c1ccc(C2C3=C(CC(C)(C)CC3=O)NC3=C2C(=O)c2ccccc23)cc1 (stereo not drawn),23µM*,-10%,?,4%,4%[57.1 µM],16µM*
Cc1c(C(=O)NCC2COc3ccccc3O2)oc2ccc(S(=O)(=O)N3CCOCC3)cc12 (stereo not drawn),18µM*,-6%,19%[57.1 µM],24%,6%[57.1 µM],-16%
CCOC(=O)c1cccc(NC(=O)COc2ccc([N+](=O)[O-])cc2)c1,26µM*,0%,-5%[2.29 µM],4%,7%[2.29 µM],-10%
CC1=C(c2ccc(Cl)cc2)S(=O)(=O)N=C1N1CCN(c2cccc(C)c2)C(C)C1 (stereo not drawn),23µM*,-16%,13%,.,-7%,-4%
CN(C)c1ccc(CNC(=O)c2cccc(NC(=O)N3CCSc4ncccc43)c2)cc1,-1%,-3%,6%,.,2%,2%
CCCCCCCCCC[n+]1ccc(/C=C/c2c(C)[nH]c3ccccc23)c2ccccc21,.,.,?,.,-11%,.
O=c1[nH]c2cc3c(cc2cc1C(c1nnnn1CC1CCCO1)N1CCCCCC1)OCO3 (stereo not drawn),.,.,.,3%,.,.
CCCCNC(=O)[C@@H]1CC=C[C@@H]2CCN(Cc3ccc(OC)c(OC)c3)C(=O)[C@@H]21,.,.,-1%,.,6%,.
O=C(c1ccc2c(c1)N(Cc1ccc(F)cc1)CCS2)N1CCN(c2ccccc2)CC1,21µM*,-7%,122%,.,84%,?
Cc1ccc(CN2CCc3c(OCc4ccc(F)cc4)cccc3C2=O)cc1,?,9%,1%,30%,-6%,3%
COc1ccc(C(=O)OCc2cc(=O)oc3c(C)c(C)ccc23)cc1S(=O)(=O)N1CCOCC1,.,2%,.,.,.,.
O=C(N/N=C/C=C/c1ccco1)c1ccccc1Cl,14%,-5%,56µM*,-8%,-19%,3%
O=C(NN=Cc1c(O)ccc2ccccc12)c1ccncc1,26µM*,5%,-27%[11.4 µM],.,-1%[11.4 µM],?
Oc1ccccc1-c1nc(NCc2cccnc2)c2ccccc2n1,12µM*,0%,7%,6%,-12%,?
CCN(CC)c1ccc(NC(=S)NC(=O)c2cccs2)cc1,9%,-5%,79µM*,1%,-7%[57.1 µM],0%
N#CC1=C2SCC(O)(c3ccccc3)N2C(=O)CC1c1cccs1 (stereo not drawn),.,3%,9%,2%,-1%,-12%
O=C(C[n+]1ccncc1)c1ccc(Br)cc1,.,.,-7%,.,3%,.
SMILES,Nrf2 inh,IDH1 R132H inh,rTrxR1 inhibitor,Mito fusion yeast,TrxR1 substrate,A549 viability
COc1ccc(CNC(=O)Cn2c(=O)c3cccn3c3ccccc32)cc1,12µM*,7%,11%,.,-4%,0%
CC(Oc1ccc(F)cc1)C(=O)Nc1cc(S(=O)(=O)N2CCOCC2)ccc1N1CCCC1 (stereo not drawn),2%,-4%,19%,-2%,-2%,4%
CCOc1ccc(S(=O)(=O)Nc2cccc(-c3ccc(OCC)nn3)c2)cc1,.,-22%,21%[57.1 µM],.,-3%[57.1 µM],7%
O=C(/N=C1\NC(=O)C(F)(C(F)(F)F)S1)NC1CCCCC1 (stereo not drawn),.,3%,25µM*,5%,-7%,-10%
CC(=O)N1c2ccc(S(=O)(=O)NCC3CCC(C(=O)NC4CCC(C)CC4)CC3)cc2CC1C (stereo not drawn),16µM*,?,69%,1%,22%,3%
COc1cccc(-n2nc(C(N)=O)c(O)cc2=O)c1,-9%,12%,9%[57.1 µM],-15%,1%[57.1 µM],0%
Cc1c(N/N=C(\C#N)C(=O)c2ccc(Cl)cc2)c(=O)n(-c2ccccc2)n1C,?,-9%,-20%,-1%,-16%,?
O=C1C(Cc2ccccc2)Nc2ncnc(N3CCc4ccccc4C3)c2N1Cc1ccc(Cl)cc1 (stereo not drawn),?,-7%[38.3 µM],-4%,10µM*,2%,-12%
CCOc1ccccc1Nc1nnc(SCc2nnc(-c3cc(OC)c(OC)c(OC)c3)o2)s1,16µM*,-3%,-3%,1%,-11%,?
CCc1nn(CC(=O)NCCN(CC(C)C)CC(C)C)c(=O)c2cc3sc(C)cc3n12,4%,-18%,21%,.,3%,8%
O=S1(=O)N=C(Oc2ccc3ccccc3c2)c2ccccc21,1%,.,.,.,.,-6%
COc1ccc(C2(CNC(=O)/C=C\c3ccco3)CCCC2)cc1OC,10%,12%,10µM*,2%,-1%,-4%
O=C1CN(S(=O)(=O)c2cc(Br)ccc2Br)CCN1,-4%,5%,13%,.,1%,-1%
Cc1ccccc1C(=O)Nc1ccc(C(=O)OCc2cc(=O)n3c4c(sc3n2)CCCC4)cc1,.,10%,7%[57.1 µM],.,-2%[57.1 µM],1%
O=C(N/N=C/c1ccccc1)c1ccc(N2CCOCC2)c([N+](=O)[O-])c1,2%,0%,12%,-1%,7%,1%
